Potency data for 43 compounds are collected here from PubChem BioAssay (NCATS).

For assay [1], the target named is Aldehyde dehydrogenase, mitochondrial (Homo sapiens) (UniProt P05091). Put plainly: qHTS for Inhibitors of the Aldehyde Dehydrogenase Family (ALDH2) Primary screen (AID 2061308; further: nearly all actives have a fitted effect of over 55% in size). (qHTS replaces the single test concentration by a dilution series.)
Assay [2] concerns the target Retinaldehyde dehydrogenase 3 (Homo sapiens) (UniProt P47895). Put plainly: qHTS for Inhibitors of the Aldehyde Dehydrogenase Family (ALDH1A3) Primary screen (AID 2061315).

Inconclusive results are not listed. A call without a number means that no potency is given here. Activity calls are given as the source filed them. The call rests on the fitted dose curve; in most records, active means well fitted curve in the direction sought with a large enough effect; inconclusive means small, poorly fitted or top-dose-only effect, or another doubt; inactive means no such curve, though single readings can be large; an effect the other way counts as inactive or inconclusive.

For the compound `O=S(=O)(Nc1nccs1)c1ccc(NCc2ccccc2)cc1`, the Potency result in assay [1] and in assay [2] was “inactive” in each case.

With `O=C1CCc2cc(S(=O)(=O)NCc3ccccc3)ccc2N1`, the Potency result in assay [1] and in assay [2] was “inactive” in each case.

Turning to `N#Cc1c(-c2ccc(OCCOCCOCCN)cc2)no[n+]1[O-]`, the Potency result in assay [1] and in assay [2] was “inactive” in each case.

Regarding `Cc1cc2c(s1)c1cnn(Cc3cccc(Cl)c3)c(=O)c1n2C`, the Potency result in assay [1] and in assay [2] was “inactive” throughout.

Take `C[C@H](Oc1cc(-n2cnc3ccc(CN4CCN(C)CC4)cc32)sc1C(N)=O)c1ccccc1C(F)(F)F`: the Potency entry in assay [1] and in assay [2] was “inactive” each time.

In the case of `Cc1cc(NS(=O)(=O)c2ccc(NC(=O)Cc3ccc4ccccc4c3)cc2)no1`, the Potency entry in assay [1] and in assay [2] was “inactive” in each case.

Consider `O=C(NC1CCCc2c1cnn2-c1ccc(F)cc1F)c1ccc(C2(C(F)(F)F)N=N2)cc1` (stereo unspecified), for which the Potency result in assay [1] and in assay [2] was “inactive” throughout.

Regarding `Cc1cccc(CNc2ncnc3ccc(-c4ccccc4Cl)cc23)c1`, the Potency result in assay [1] and in assay [2] was “inactive” in each case.

Turning to `Cc1cc(C)nc(NC(=S)N2CCN(c3nccc4ccccc34)CC2)c1`, the Potency entry in assay [1] and in assay [2] was “inactive” each time.

With `COc1cccc(C2c3c(ncn(-c4ccccc4)c3=N)Oc3ccc4ccccc4c32)c1OC` (stereo unspecified), the Potency result in assay [1] and in assay [2] was “inactive” in each case.

As for `COc1ccccc1C1=Nn2c(nnc2-c2ccccc2C)SC1`, the Potency entry in assay [1] and in assay [2] was “inactive” in each case.

As to `Cc1ccc(OCCn2c(CCN(C)C(=O)C3CCCCC3)nc3ccccc32)cc1`, the Potency result in assay [1] and in assay [2] was “inactive” each time.

Turning to `C[C@H](C/C=C/C(C)(C)O)[C@H]1CC[C@@]2(C)[C@@H]3[C@@H](O[C@@H]4O[C@H](CO)[C@@H](O)[C@H](O)[C@H]4O)C=C4C(CC[C@H](O)C4(C)C)[C@]3(C=O)CC[C@]12C` (stereo partly specified), the Potency entry in assay [1] and in assay [2] was “inactive” throughout.

On to `Cc1cn([C@H]2C[C@H](N[S+](=O)([O-])Cc3cccc(Cl)c3)[C@@H](CO)O2)c(=O)[nH]c1=O`, for which the Potency result in assay [1] and in assay [2] was “inactive” throughout.

As for `Cc1ccnc(NC(=S)N[C@H]2CCN(c3cccc(C(F)(F)F)c3)C2)c1`, the Potency entry in assay [1] and in assay [2] was “inactive” each time.

Consider `Cc1ccc(-c2cc(C(=O)Nc3ccc(S(=O)(=O)Nc4ccc(C#N)cc4)cc3)c3ccccc3n2)cc1C`, for which the Potency entry in assay [1] and in assay [2] was “inactive” each time.

Turning to `Nc1ccccc1CNc1ccc(S(=O)(=O)Nc2nccs2)cc1`, the Potency result in assay [1] and in assay [2] was “inactive” each time.

For `CC(=O)Nc1cccc(OC2=NS(=O)(=O)c3ccccc32)c1`, the Potency result in assay [1] and in assay [2] was “inactive” each time.

Take `CS(=O)(=O)c1ccc(-c2csc(N3CCC(C(N)=O)CC3)n2)cc1`: the Potency result in assay [1] and in assay [2] was “inactive” each time.

`CCN(CC)CCn1c(-c2ccccc2)nc2c(NCCOC)nc(C)nc21`: the Potency result in assay [1] and in assay [2] was “inactive” each time.

Consider `Cc1ccc(OCCn2c(CCNC(=O)Cc3ccccc3F)nc3ccccc32)cc1`, for which the Potency result in assay [1] and in assay [2] was “inactive” throughout.

Regarding `O=S(=O)(c1ccc2c(c1)OCCO2)N1CCN(S(=O)(=O)c2ccc(F)c(F)c2F)CC1`, the Potency result in assay [1] and in assay [2] was “inactive” each time.

With `CCSC1=NS(=O)(=O)c2ccccc21`, the Potency result in assay [1] and in assay [2] was “inactive” in each case.

As to `S=C(NCCCN(Cc1ccc(Cl)c(Cl)c1)c1ccc(Br)cn1)NCCc1cnc[nH]1`, the Potency entry in assay [1] and in assay [2] was “inactive” throughout.

As for `CCCn1c(-c2ccc(F)cc2)nc2c(NC3CCN(Cc4ccccc4)C3)nc(C)nc21` (stereo unspecified), the Potency result in assay [1] and in assay [2] was “inactive” in each case.

As to `COc1c2c(c(C)c3c1C(=O)OC3)OC1(C)CC(O)C3(O)C(C)(C)OC(=O)CCC3(C)C1C2` (stereo unspecified), the Potency result in assay [1] and in assay [2] was “inactive” in each case.

Regarding `O=S(=O)(NCCNS(=O)(=O)c1c(F)cccc1F)c1ccc2c(c1)OCCO2`, the Potency entry in assay [1] and in assay [2] was “inactive” throughout.

For the compound `CO/N=C(/C(=O)N[C@@H]1C(=O)N2C(C(=O)O)=C(Cn3nnc(C)n3)CS[C@H]12)c1csc(N)n1`, the Potency result in assay [1] and in assay [2] was “inactive” each time.

Consider `CNc1oc(-c2cccc3ccccc23)nc1C(=O)OC`, for which the Potency entry in assay [1] and in assay [2] was “inactive” each time.

As to `Cc1cccc(CNc2ncnc3ccc(-c4cccnc4)cc23)c1`, the Potency result in assay [1] and in assay [2] was “inactive” throughout.

Take `COc1ccc(Cn2ncc3c4sc(C)cc4n(C)c3c2=O)cc1`: the Potency result in assay [1] and in assay [2] was “inactive” in each case.

Consider `C=C(C(=O)OC)[C@@H]1CC=C2C=CC(=O)[C@H](C)[C@@]2(C)C1`, for which the Potency result in assay [1] and in assay [2] was “inactive” throughout.

Turning to `Cc1nc(NCCO)c2nc(-c3ccccc3)n(CC3CCN(C)CC3)c2n1`, the Potency result in assay [1] and in assay [2] was “inactive” throughout.

Take `O=[S+]([O-])(Nc1ccc(N2CCNCC2)cc1)c1ccc(NCc2ccc(Cl)cc2O)cc1`: the Potency entry in assay [1] and in assay [2] was “inactive” each time.

For the compound `Cc1ccsc1CNc1ncnc2ccc(-c3ccc4c(c3)OCO4)cc12`, the Potency result in assay [1] and in assay [2] was “inactive” in each case.

`COc1c(NS(=O)(=O)c2ccc(C)cc2)cccc1C(=O)Nc1nc(-c2ccccc2)cs1`: the Potency entry in assay [1] and in assay [2] was “inactive” in each case.

As for `O=C(OCc1c(-c2ccccc2)no[n+]1[O-])c1ccccc1`, the Potency result in assay [1] and in assay [2] was “inactive” each time.

Turning to `Cn1c2cc(Br)sc2c2cnn(Cc3ccccc3F)c(=O)c21`, the Potency result in assay [1] and in assay [2] was “inactive” in each case.

In the case of `Cn1c2cc(C(=O)O)sc2c2cnn(Cc3ccccc3F)c(=O)c21`, the Potency result in assay [1] and in assay [2] was “inactive” in each case.

On to `Cc1ccc(-c2ccc(C(C)Nc3nc(-c4ccccc4C(C)C)ncc3C)cc2)cn1` (stereo unspecified), for which the Potency entry in assay [1] and in assay [2] was “inactive” in each case.

On to `Fc1cccc(CSc2nc3ncc(Br)cc3[nH]2)c1`, for which the Potency result in assay [1] and in assay [2] was “inactive” each time.

Take `CC(=O)Nc1sc2c(c1Br)CCNC2`: the Potency result in assay [1] and in assay [2] was “inactive” each time.

Take `CC(C)n1nc(Cc2cccc3ccccc23)c2c(N)ncnc21`: the Potency entry in assay [1] and in assay [2] was “inactive” throughout.
